{"source": "PubChem BioAssay (NCATS)", "key": {"[1]": {"biological_target": "Rap guanine nucleotide exchange factor 3 (Homo sapiens) (UniProt O95398)", "sequence (O95398 whole entry, looked up)": "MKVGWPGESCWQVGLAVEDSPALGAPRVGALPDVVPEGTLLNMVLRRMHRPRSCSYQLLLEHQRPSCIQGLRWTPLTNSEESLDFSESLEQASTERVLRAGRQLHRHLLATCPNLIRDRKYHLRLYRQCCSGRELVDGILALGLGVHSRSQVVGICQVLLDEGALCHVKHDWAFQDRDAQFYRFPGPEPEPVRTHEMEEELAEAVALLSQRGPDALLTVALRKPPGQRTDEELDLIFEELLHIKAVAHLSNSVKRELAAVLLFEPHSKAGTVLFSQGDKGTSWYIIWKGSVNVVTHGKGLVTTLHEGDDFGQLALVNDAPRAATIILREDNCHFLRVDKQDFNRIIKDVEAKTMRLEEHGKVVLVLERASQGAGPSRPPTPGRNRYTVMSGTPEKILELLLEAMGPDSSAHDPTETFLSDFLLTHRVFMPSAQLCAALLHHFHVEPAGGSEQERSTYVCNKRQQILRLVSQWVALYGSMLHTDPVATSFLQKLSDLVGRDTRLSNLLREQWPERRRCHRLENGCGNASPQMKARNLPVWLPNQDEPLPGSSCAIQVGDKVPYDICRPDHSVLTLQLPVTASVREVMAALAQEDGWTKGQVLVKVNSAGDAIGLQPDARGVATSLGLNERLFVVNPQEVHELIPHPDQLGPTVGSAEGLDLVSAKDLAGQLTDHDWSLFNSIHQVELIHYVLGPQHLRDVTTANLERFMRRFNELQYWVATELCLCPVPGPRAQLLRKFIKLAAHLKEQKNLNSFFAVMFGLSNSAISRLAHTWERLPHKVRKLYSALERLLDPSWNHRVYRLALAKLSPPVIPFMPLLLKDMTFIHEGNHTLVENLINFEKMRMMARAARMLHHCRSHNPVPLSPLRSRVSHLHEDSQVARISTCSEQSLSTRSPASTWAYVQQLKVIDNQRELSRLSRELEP", "assay": "Confirmatory qHTS for antagonist of cAMP-regulated guanine nucleotide exchange factor 3 (EPAC1) (AID 1645880); note: nearly all actives have a fitted effect of over 55% in size; note: potency is the fitted concentration of half-maximal effect", "conditions": "EPAC1 Rap1B-BODIPY-GDP exchange, fluorescence; activity, negative = inhibition: at 115 µM (top of the series)", "in_short": "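Nucleotide exchange uses 100 nM EPAC1, 250 nM RAP1B-BODIPY-GDP and 50 uM GDP, with compounds in a concentration-titration series. After 5 min at room temperature, fluorescence (480 nm ex/540 nm em) is read every 5 min for 30 min. Data are normalized to control ATA and DMSO.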"}, "[2]": {"biological_target": "Rap guanine nucleotide exchange factor 4 (Homo sapiens) (UniProt Q8WZA2)", "sequence (Q8WZA2 whole entry, looked up)": "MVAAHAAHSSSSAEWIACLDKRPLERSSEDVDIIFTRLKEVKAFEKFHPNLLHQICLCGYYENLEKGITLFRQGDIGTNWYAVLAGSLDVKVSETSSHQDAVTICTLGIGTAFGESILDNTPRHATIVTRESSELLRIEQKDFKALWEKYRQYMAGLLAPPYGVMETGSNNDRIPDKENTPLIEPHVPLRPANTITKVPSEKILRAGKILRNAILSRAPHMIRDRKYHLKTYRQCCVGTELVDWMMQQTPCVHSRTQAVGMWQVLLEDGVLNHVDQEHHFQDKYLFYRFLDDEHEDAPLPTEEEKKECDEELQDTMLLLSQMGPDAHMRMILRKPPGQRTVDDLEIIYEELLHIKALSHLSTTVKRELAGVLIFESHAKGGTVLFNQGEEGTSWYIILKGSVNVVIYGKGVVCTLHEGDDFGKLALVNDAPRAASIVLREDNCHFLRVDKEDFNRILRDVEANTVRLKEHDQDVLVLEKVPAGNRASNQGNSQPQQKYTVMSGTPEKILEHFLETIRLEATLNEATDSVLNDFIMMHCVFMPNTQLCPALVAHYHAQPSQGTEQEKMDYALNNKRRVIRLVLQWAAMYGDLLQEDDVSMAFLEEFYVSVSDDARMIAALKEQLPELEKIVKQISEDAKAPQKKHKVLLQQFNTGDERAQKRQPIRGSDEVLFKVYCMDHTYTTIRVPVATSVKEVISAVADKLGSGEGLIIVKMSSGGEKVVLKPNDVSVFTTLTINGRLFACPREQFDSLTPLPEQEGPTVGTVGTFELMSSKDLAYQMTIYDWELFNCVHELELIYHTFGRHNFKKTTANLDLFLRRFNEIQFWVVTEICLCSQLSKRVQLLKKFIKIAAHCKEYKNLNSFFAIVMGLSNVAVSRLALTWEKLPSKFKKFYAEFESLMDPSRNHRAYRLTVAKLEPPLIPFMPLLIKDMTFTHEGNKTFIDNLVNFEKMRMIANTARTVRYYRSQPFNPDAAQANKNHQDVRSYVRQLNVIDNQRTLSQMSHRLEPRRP", "assay": "Confirmatory qHTS for agonist of cAMP-regulated guanine nucleotide exchange factor 4 (EPAC2) (AID 1645884);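 note: nucleotide exchange releases bodipy-GDP from Rap1 and this lowers its fluorescence; nearly all actives have a fitted effect of over 65% in size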; note: potency is the fitted concentration of half-maximal effect"}, "[3]": {"biological_target": "Rap guanine nucleotide exchange factor 4 (Homo sapiens) (UniProt Q8WZA2)", "assay": "Confirmatory qHTS for antagonist of cAMP-regulated guanine nucleotide exchange factor 4 (EPAC2) (AID 1645885); note: nearly all actives have a fitted effect of over 25% in size; note: potency is the fitted concentration of half-maximal effect"}, "[4]": {"biological_target": "Rap guanine nucleotide exchange factor 3 (Homo sapiens) (UniProt O95398)", "assay": "Counterscreen qHTS for antagonist of cAMP-regulated guanine nucleotide exchange factor 3 (EPAC1) (AID 1645888)", "in_short": "(§1)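 Rap1B-BODIPY-GDP 250 nM + GDP 50 uM; cpds 7-pt, final 9.74 nM–152 uM (activator mode) or from 7.32 nM upwards (inhibitor mode); RT; FI 480/540 nm at 5 and 30 min, then ± cAMP, reread.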"}, "[5]": {"biological_target": "Rap guanine nucleotide exchange factor 3 (Homo sapiens) (UniProt O95398)", "assay": "Counterscreen qHTS for agonist of cAMP-regulated guanine nucleotide exchange factor 3 (EPAC1) (AID 1645889)", "in_short": "as §1"}, "[6]": {"biological_target": "Tumor susceptibility gene 101 protein (Homo sapiens) (UniProt Q99816)", "sequence (Q99816 whole entry, looked up, the tested form may be a part)": "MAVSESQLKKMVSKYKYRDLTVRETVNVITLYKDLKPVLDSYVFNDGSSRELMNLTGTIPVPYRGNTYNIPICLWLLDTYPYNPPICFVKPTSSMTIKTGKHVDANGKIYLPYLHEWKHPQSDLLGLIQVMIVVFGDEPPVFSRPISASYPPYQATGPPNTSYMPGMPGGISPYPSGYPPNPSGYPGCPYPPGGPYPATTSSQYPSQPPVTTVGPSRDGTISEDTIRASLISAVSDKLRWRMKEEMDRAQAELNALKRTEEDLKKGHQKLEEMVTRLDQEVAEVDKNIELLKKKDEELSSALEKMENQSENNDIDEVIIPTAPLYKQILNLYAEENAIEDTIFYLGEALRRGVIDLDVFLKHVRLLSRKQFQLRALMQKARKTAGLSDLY", "assay": "qHTS Assay for Iinhibitors of HIV-1 Budding by Blocking the Interaction of PTAP/TSG101: Hit Validation (AID 651600)", "in_short": "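Compounds are added to the Tsg101 binding domain (10 uM final) in pH 7.5 HEPES buffer. FITC-PTAP peptide follows at 50 nM final. After 20 min at r.t., polarized FITC emission is measured.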"}, "[7]": {"assay": "AP1 Signaling Pathway (AID 357; active = well fitted curve in either direction with a large enough effect, not every such curve was filed as active)", "conditions": "ME-180 AP-1-bla reporter, EGF-induced, beta-lactamase ratio, 5 h; at 7.69 µM (top of the series) unless noted", "in_short": "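AP-1-bla ME-180 cells, Opti-MEM + 0.5% dialyzed FBS, plated overnight 37 °C. Cpd titration + EC50 EGF, 5 h 37 °C. CCF4 2.5 h RT; ex 405, em 460/530 ratio → %activity, AC50.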"}, "[8]": {"biological_target": "Glucocorticoid receptor (Homo sapiens) (UniProt P04150)", "sequence (P04150 whole entry, looked up)": "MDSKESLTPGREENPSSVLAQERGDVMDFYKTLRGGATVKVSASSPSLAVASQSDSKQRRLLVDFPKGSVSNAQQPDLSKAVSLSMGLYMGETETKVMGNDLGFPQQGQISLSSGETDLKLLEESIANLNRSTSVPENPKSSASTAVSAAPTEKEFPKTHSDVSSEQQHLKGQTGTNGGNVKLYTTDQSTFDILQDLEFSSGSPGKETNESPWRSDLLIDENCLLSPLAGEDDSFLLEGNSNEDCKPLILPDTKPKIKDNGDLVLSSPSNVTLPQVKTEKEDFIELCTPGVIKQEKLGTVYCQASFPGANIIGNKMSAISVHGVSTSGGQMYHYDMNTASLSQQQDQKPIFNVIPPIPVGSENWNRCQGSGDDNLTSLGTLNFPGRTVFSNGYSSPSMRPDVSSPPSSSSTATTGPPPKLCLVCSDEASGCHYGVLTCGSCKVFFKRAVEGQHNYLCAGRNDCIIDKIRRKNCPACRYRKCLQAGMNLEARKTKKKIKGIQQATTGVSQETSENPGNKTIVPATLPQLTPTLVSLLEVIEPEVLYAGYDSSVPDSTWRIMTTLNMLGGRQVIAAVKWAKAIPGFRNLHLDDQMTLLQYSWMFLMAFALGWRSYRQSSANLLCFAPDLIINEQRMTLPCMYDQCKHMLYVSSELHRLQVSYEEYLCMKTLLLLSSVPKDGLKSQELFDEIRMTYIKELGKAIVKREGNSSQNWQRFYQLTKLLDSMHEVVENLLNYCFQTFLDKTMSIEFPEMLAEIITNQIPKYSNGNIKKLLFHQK", "assay": "GR-GFP Redistribution (AID 450;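 active = compounds whose dose series gives a full or clear partial fitted curve of increased nuclear translocation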)", "conditions": "U2OS GR-GFP nuclear translocation, laser cytometry, 2 h"}, "[9]": {"assay": "qHTS Assay for Identification of Small Molecule Agonists for Hypoxia Response Element Signaling Pathway (AID 914; active = well fitted activation curve with a large enough effect in the signal ratio, with a control signal flat, not every such curve was filed as active; the % refers to the signal ratio)", "conditions": "ME-180 HRE-bla reporter, beta-lactamase ratio, CoCl2, 17 h; activation: stronger effect = higher value", "in_short": "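In Opti-MEM containing 0.5% dialyzed FBS and 10 mM HEPES, ME-180 HRE-bla cells received a compound titration and EC50 CoCl2. They were incubated 17 hours, then CCF4-loaded 2.5 hours at room temperature before ratio reading.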"}, "[10]": {"assay": "Stat Signaling Pathway (AID 446; active = well fitted curve in either direction with a large enough effect, not every such curve was filed as active)", "in_short": "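ME-180 cells carrying a SIE-driven beta-lactamase reporter are stimulated with 40 pM IL-6 for 5 h at 37C in the presence of compound. The 460/530 nm FRET substrate ratio is read after 2.5 h at RT. Data are normalised to 300 pM IL-6 and to 125 nM JAK inhibitor controls.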"}, "[11]": {"assay": "Counterscreen for APE1 Inhibitors: Fluorescent Dye Displacement Assay (AID 2564)", "in_short": "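Thiazole Orange (250 nM) bound to 50 nM TAMRA-labelled dsDNA with tetrahydrofuran abasic site; displacement by DNA-binding compounds lowers fluorescence. Buffer 50 mM Tris-HCl pH 7.5, 50 mM NaCl, 2 mM MgCl2, 0.01% Tween-20; endpoint read at 480/540 nm.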"}, "[12]": {"biological_target": "Endonuclease 4 (Escherichia coli (strain K12)) (UniProt P0A6C1)", "assay": "Counterscreen for APE1 Inhibitors: qHTS Assay for Inhibitors of Endonuclease IV (AID 2565)", "in_short": "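qHTS concentration-response format; LOPAC1280 tested under APE1-screen conditions. 2 nM enzyme, 15 min compound preincubation at RT, then 50 nM TAMRA/BHQ-2 abasic substrate; kinetic fluorescence read, three reads at 60 s intervals.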"}, "[13]": {"biological_target": "DNA repair nuclease/redox regulator APEX1 (Homo sapiens) (UniProt P27695)", "sequence (P27695 whole entry, looked up)": "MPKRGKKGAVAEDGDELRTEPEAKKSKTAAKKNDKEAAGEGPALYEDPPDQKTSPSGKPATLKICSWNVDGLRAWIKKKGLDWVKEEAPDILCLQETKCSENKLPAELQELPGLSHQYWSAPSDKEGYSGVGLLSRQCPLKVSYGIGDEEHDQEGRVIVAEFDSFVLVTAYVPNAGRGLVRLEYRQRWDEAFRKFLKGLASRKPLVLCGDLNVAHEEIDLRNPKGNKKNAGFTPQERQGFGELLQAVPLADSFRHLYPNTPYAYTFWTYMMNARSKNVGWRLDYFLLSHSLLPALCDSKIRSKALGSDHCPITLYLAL", "assay": "Confirmation qHTS Assay for Inhibitors of the Human Apurinic/apyrimidinic Endonuclease 1 (APE1) (AID 2572)", "conditions": "purified APE1, fluorogenic abasic-site DNA cleavage", "in_short": "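Enzyme and test compound were incubated for 15 min at room temperature, after which a 50 nM (final) double-stranded abasic-site substrate bearing 5'-TAMRA and 3'-BHQ-2 was added. Incision was followed as fluorescence increase over three reads.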"}, "[14]": {"biological_target": "DNA repair nuclease/redox regulator APEX1 (Homo sapiens) (UniProt P27695)", "assay": "qHTS FP-Based Assay for Inhibitors of the Human Apurinic/apyrimidinic Endonuclease 1 (APE1) (AID 2573)"}}, "note": "A number with no mark means an inactive call. Results filed as inconclusive are left out. Some of the results follow. Where a call stands in place of a potency, no number is given. The source made the active and inactive calls. Unless noted, calls come from the whole dose curve; as a rule, active = well fitted curve in the direction sought with a large enough effect; inconclusive = small, poorly fitted or top-dose-only effect, or another doubt; inactive = no such curve, though single readings can be large; an effect the other way counts as inactive or inconclusive.", "data": [{"smiles": "COC(=O)c1cc(NC(=O)c2ccccc2)c(=O)oc1C/C=N\\OCc1ccc(Cl)cc1Cl", "values": [{"measurement": "Potency", "setting": "[1]", "result": "inactive"}, {"measurement": "activation", "setting": "[2]", "result": "-1.43% [at 17.1 µM, percent relative to cAMP agonist control]"}, {"measurement": "Potency", "setting": "[3]", "result": "inactive"}, {"measurement": "activity change, negative = inhibition", "setting": "[4]", "result": "-10.8% [at 30.8 µM]"}, {"measurement": "activation", "setting": "[5]", "result": "26% [at 30.8 µM]"}]}, {"smiles": "COc1ccc(N=Cc2sc(O)c3ccccc23)cc1", "values": [{"measurement": "Potency", "setting": "[1]", "result": "inactive"}, {"measurement": "activation", "setting": "[2]", "result": "2.81% [at 17.1 µM, percent relative to cAMP agonist control]"}, {"measurement": "Potency", "setting": "[3]", "result": "inactive"}, {"measurement": "activity change, negative = inhibition", "setting": "[4]", "result": "46.8% [at 30.8 µM]"}, {"measurement": "activation", "setting": "[5]", "result": "29% [at 30.8 µM]"}]}, {"smiles": "COc1ccc(O)c(C(=O)c2cc(SCC(=O)O)c3nc4sc5c(c4c(=O)n3c2)CCCC5)c1", "values": [{"measurement": "Potency", "setting": "[1]", "result": "23.9 µM (active)"}, {"measurement": "Potency", "setting": "[2]", "result": "inactive"}, {"measurement": "Potency", "setting": "[3]", "result": "inactive"}, {"measurement": "Potency", "setting": "[4]", "result": "inactive"}, {"measurement": "Potency", "setting": "[5]", "result": "inactive"}]}, {"smiles": "CCCN1C(=O)S/C(=C/c2ccc(N3CCOCC3)o2)C1=O", "values": [{"measurement": "Potency", "setting": "[1]", "result": "inactive"}, {"measurement": "Potency", "setting": "[2]", "result": "112 µM (active)"}, {"measurement": "Potency", "setting": "[3]", "result": "67.5 µM (active)"}, {"measurement": "Potency", "setting": "[4]", "result": "inactive"}, {"measurement": "Potency", "setting": "[5]", "result": "inactive"}]}, {"smiles": "Cc1cc2nc3c(=O)[nH]c(=O)[nH]c3nc2c([N+](=O)[O-])c1N", "values": [{"measurement": "Potency", "setting": "[6]", "result": "13 µM (active)"}, {"measurement": "Potency", "setting": "[1]", "result": "inactive"}, {"measurement": "Potency", "setting": "[2]", "result": "100 µM (active)"}, {"measurement": "Potency", "setting": "[3]", "result": "inactive"}, {"measurement": "Potency", "setting": "[4]", "result": "inactive"}, {"measurement": "Potency", "setting": "[5]", "result": "56.2 µM (active)"}]}, {"smiles": "Cc1ccc2oc(=O)c(/C=C(\\O)c3ccccc3)nc2c1", "values": [{"measurement": "Potency", "setting": "[6]", "result": "inactive"}, {"measurement": "Potency", "setting": "[1]", "result": "inactive"}, {"measurement": "activation", "setting": "[2]", "result": "10.1% [at 17.1 µM, percent relative to cAMP agonist control]"}, {"measurement": "Potency", "setting": "[3]", "result": "inactive"}, {"measurement": "activity change, negative = inhibition", "setting": "[4]", "result": "0.517% [at 30.8 µM]"}, {"measurement": "activation", "setting": "[5]", "result": "12.5% [at 30.8 µM]"}]}, {"smiles": "Cc1[nH]c2ccccc2c1C(c1ccccc1)c1ccc(Cl)s1", "note": "(stereo not given)", "values": [{"measurement": "Potency", "setting": "[1]", "result": "inactive"}, {"measurement": "Potency", "setting": "[2]", "result": "inactive"}, {"measurement": "Potency", "setting": "[3]", "result": "inactive"}, {"measurement": "Potency", "setting": "[4]", "result": "inactive"}, {"measurement": "Potency", "setting": "[5]", "result": "inactive"}]}, {"smiles": "O=C1CCNc2ccc(-c3ccccc3)cc21", "values": [{"measurement": "Potency", "setting": "[6]", "result": "8.19 µM (active)"}, {"measurement": "Potency", "setting": "[1]", "result": "inactive"}, {"measurement": "Potency", "setting": "[2]", "result": "112 µM (active)"}, {"measurement": "Potency", "setting": "[3]", "result": "inactive"}, {"measurement": "Potency", "setting": "[4]", "result": "inactive"}, {"measurement": "Potency", "setting": "[5]", "result": "56.2 µM (active)"}]}, {"smiles": "O=c1oc2cc(O)ccc2cc1-c1nnc(Nc2ccccc2F)s1", "values": [{"measurement": "Potency", "setting": "[1]", "result": "inactive"}, {"measurement": "Potency", "setting": "[2]", "result": "14.1 µM (active)"}, {"measurement": "Potency", "setting": "[3]", "result": "3.38 µM (active)"}, {"measurement": "Potency", "setting": "[4]", "result": "inactive"}, {"measurement": "Potency", "setting": "[5]", "result": "3.55 µM (active)"}]}, {"smiles": "CCN(CC)c1ccc2cc(C(=O)Nc3ccccn3)c(=O)oc2c1", "values": [{"measurement": "activity change, negative = inhibition", "setting": "[7]", "result": "7.12% [at 17.2 µM]"}, {"measurement": "Potency", "setting": "[8]", "result": "> 20.6", "unit": "µM"}, {"measurement": "Potency", "setting": "[9]", "result": "3.98 µM (active)"}]}, {"smiles": "CCN(CC)c1ccc2cc(-c3nnc(-c4ccncc4)o3)c(=O)oc2c1", "values": [{"measurement": "outcome", "setting": "[10]", "result": "inactive"}]}, {"smiles": "N#Cc1c(-c2cccs2)nc(SCC(=O)c2ccc(Br)cc2)[nH]c1=O", "values": [{"measurement": "outcome", "setting": "[11]", "result": "inactive"}, {"measurement": "outcome", "setting": "[12]", "result": "inactive"}, {"measurement": "Potency", "setting": "[13]", "result": "15.8 µM (active)"}, {"measurement": "outcome", "setting": "[14]", "result": "inactive"}]}, {"smiles": "COC(=O)C1=NN(c2ccc(C)cc2)C2(S1)SC(C(C)=O)=C(C)N2c1ccccc1", "note": "(stereo not given)", "values": [{"measurement": "Potency", "setting": "[1]", "result": "inactive"}, {"measurement": "Potency", "setting": "[2]", "result": "100 µM (active)"}, {"measurement": "Potency", "setting": "[4]", "result": "inactive"}, {"measurement": "Potency", "setting": "[5]", "result": "inactive"}]}, {"smiles": "CSc1ncccc1C(=O)OCc1c(F)cccc1Cl", "values": [{"measurement": "Potency", "setting": "[1]", "result": "inactive"}, {"measurement": "Potency", "setting": "[2]", "result": "inactive"}, {"measurement": "Potency", "setting": "[4]", "result": "inactive"}]}, {"smiles": "CC(=O)Nc1ccc(Nc2c3c4c(cccc4n(C)c2=O)C(=O)c2ccccc2-3)cc1", "values": [{"measurement": "Potency", "setting": "[1]", "result": "inactive"}, {"measurement": "Potency", "setting": "[2]", "result": "100 µM (active)"}, {"measurement": "Potency", "setting": "[4]", "result": "inactive"}]}, {"smiles": "CC(=Nc1ccc(C)cc1C)c1sc2ccccc2c1O", "values": [{"measurement": "Potency", "setting": "[6]", "result": "inactive"}, {"measurement": "Potency", "setting": "[1]", "result": "inactive"}, {"measurement": "Potency", "setting": "[2]", "result": "100 µM (active)"}, {"measurement": "Potency", "setting": "[4]", "result": "inactive"}]}]}
